The values below come from article PMC5540273 (PLoS ONE, 2017).

Some test systems named below: BMX; BRAF; BRSK1; BRSK2; BTK; BUB1; CAMK1B; CAMK1D; CAMK1G; CAMK1; CAMK2A; CAMK2B; CAMK2D; CAMK2G; CAMK4; CAMKK1; CAMKK2; CASK.
Conditions in all cases: concentration: 1 μM,replicates: in singlicate; n = 1
The next experiment has as its system T1, BRK.
T1 construct: gene PTK6

The test system of the next experiment is T2, CDC2L1.
T2 construct: gene CDK11B
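Further: KINOMEscan kinase panel screen.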

With `Cl.Nc1n[nH]c2cc(-c3ccccn3)ccc12` [GSK2189892], the “%Inh” value in the experiment on BMX is listed as 12%; in the experiment on BRAF, 0%; in the experiment on BRK it was 32%; in the experiment on BRSK1, 0%; in the experiment with BRSK2, 0%; in the experiment on BTK, 0%. Further, the “%Inh” value is listed as 0% with BUB1; 0% in the experiment on CAMK1B; 25% in the experiment on CAMK1D; 0% in the experiment on CAMK1G; 23% in the experiment on CAMK1; 0% in the experiment with CAMK2A. In addition, the “%Inh” value with CAMK2B was found to be 0%; in the experiment with CAMK2D, 2%; in the experiment with CAMK2G it was 24%; in the experiment on CAMK4, 0%; in the experiment on CAMKK1, 0%; in the experiment with CAMKK2, 9%. For the same compound, the “%Inh” value in the experiment on CASK is given as 0%; in the experiment on CDC2L1, 1%.

Consider `COc1cc(Nc2nccc(N3CCC(NC(=O)c4cccc(C#N)c4)C3)n2)cc(OC)c1OC` (centres unmarked) [GSK1379751], for which the “%Inh” value stood at 0% in the experiment with BMX; 0% in the experiment with BRAF; 0% in the experiment with BRK; 0% in the experiment on BRSK1; 100% in the experiment with BRSK2; 0% in the experiment with BTK. For the same compound, the “%Inh” value with BUB1 stood at 61%; with CAMK1B, 22%; in the experiment on CAMK1D, 0%; in the experiment on CAMK1G, 0%; in the experiment with CAMK1, 3%; in the experiment on CAMK2A it was 0%. Besides, the “%Inh” value came to 0% in the experiment on CAMK2B; 0% in the experiment with CAMK2D; 17% in the experiment with CAMK2G; 0% in the experiment on CAMK4; 0% with CAMKK1; 3% in the experiment on CAMKK2. Moreover, the “%Inh” value in the experiment on CASK is given as 3%; in the experiment with CDC2L1, 0%.

For `COC(=O)c1cccc(NC(=O)NC2CCN(c3ccnc(NCc4ccc(F)cc4)n3)CC2)c1` [GSK1379860], the “%Inh” value in the experiment on BMX is recorded as 11%; in the experiment with BRAF, 2%; in the experiment with BRK, 10%; in the experiment with BRSK1 it was 0%; in the experiment with BRSK2, 0%; in the experiment on BTK it was 0%. Also, the “%Inh” value with BUB1 is 21%; with CAMK1B it was 67%; with CAMK1D, 0%; in the experiment on CAMK1G, 0%; with CAMK1, 0%; with CAMK2A, 0%. For the same compound, the “%Inh” value in the experiment on CAMK2B amounted to 0%; with CAMK2D, 0%; in the experiment with CAMK2G, 1%; with CAMK4, 0%; with CAMKK1, 0%; with CAMKK2 it was 0%. In addition, the “%Inh” value with CASK and in the experiment on CDC2L1 was 0% in each case.

Take `Cn1ccc2ncnc(Oc3ccc(NC(=O)Nc4cnn(C(C)(C)C)c4)c(Cl)c3)c21`: the “%Inh” value in the experiment with BMX is 0%; with BRAF it was 77%; in the experiment with BRK, 0%; in the experiment on BRSK1 it was 0%; in the experiment with BRSK2 it was 12%; in the experiment with BTK, 0%. Further, the “%Inh” value is on record as 0% in the experiment with BUB1; 9% in the experiment with CAMK1B; 0% in the experiment with CAMK1D; 0% in the experiment with CAMK1G; 9% in the experiment with CAMK1; 0% in the experiment with CAMK2A. The “%Inh” value worked out at 17% in the experiment with CAMK2B; 0% with CAMK2D; 2% in the experiment on CAMK2G; 7% in the experiment with CAMK4; 0% in the experiment with CAMKK1; 0% with CAMKK2. The “%Inh” value with CASK was 10%; with CDC2L1 it was 0%.

Regarding `Cc1ccc2c(-c3ccnc(Nc4ccc(C(F)(F)F)cc4)n3)cnn2n1` [GW819776], the “%Inh” value is on record as 0% in the experiment on BMX; 0% in the experiment on BRAF; 4% with BRK; 0% in the experiment with BRSK1; 14% with BRSK2; 0% in the experiment on BTK. The “%Inh” value in the experiment with BUB1 was 6%; with CAMK1B, 0%; in the experiment with CAMK1D, 0%; with CAMK1G, 0%; in the experiment on CAMK1 it was 0%; with CAMK2A, 0%. The “%Inh” value with CAMK2B stood at 0%; in the experiment with CAMK2D, 0%; in the experiment with CAMK2G, 0%; in the experiment with CAMK4 it was 0%; with CAMKK1 it was 19%; in the experiment on CAMKK2, 0%. In addition, the “%Inh” value in the experiment on CASK is on record as 21%; in the experiment on CDC2L1, 0%.

As to `C[C@@H](Oc1cc(-n2cnc3cc(-c4ccncc4)ccc32)sc1C(N)=O)c1ccccc1Cl` [GSK479719], the “%Inh” value was determined as 18% in the experiment on BMX; 1% with BRAF; 15% with BRK; 58% with BRSK1; 79% in the experiment with BRSK2; 0% in the experiment with BTK. Further, the “%Inh” value stood at 23% in the experiment with BUB1; 18% with CAMK1B; 6% in the experiment with CAMK1D; 0% with CAMK1G; 4% in the experiment with CAMK1; 0% in the experiment on CAMK2A. In addition, the “%Inh” value in the experiment on CAMK2B amounted to 0%; in the experiment with CAMK2D, 0%; with CAMK2G, 0%; in the experiment on CAMK4 it was 0%; in the experiment with CAMKK1, 18%; in the experiment with CAMKK2, 54%. For the same compound, the entries for the “%Inh” value in the experiment with CASK and in the experiment with CDC2L1 were 29% and 0%, respectively.

Turning to `N#Cc1cccc(C(=O)NC2CCN(c3ccnc(Nc4ccc(F)cc4)n3)C2)c1` (centres unmarked) [GSK1379708], the “%Inh” value in the experiment on BMX worked out at 6%; in the experiment on BRAF, 0%; in the experiment with BRK, 16%; in the experiment on BRSK1, 0%; with BRSK2, 0%; with BTK, 0%. In addition, the “%Inh” value was 31% with BUB1; 0% in the experiment on CAMK1B; 5% with CAMK1D; 0% in the experiment with CAMK1G; 9% with CAMK1; 0% in the experiment on CAMK2A. The “%Inh” value with CAMK2B, in the experiment on CAMK2D, in the experiment on CAMK2G, in the experiment with CAMK4, in the experiment on CAMKK1 and with CAMKK2 was 0% throughout. Moreover, the “%Inh” value is recorded as 15% in the experiment with CASK and 0% in the experiment on CDC2L1.

Consider `O=C(NOCC1CC1)c1cc(Br)c(F)c(F)c1Nc1ccc(I)cc1Cl`, for which the “%Inh” value with BMX, in the experiment with BRAF, in the experiment with BRK, in the experiment with BRSK1, in the experiment on BRSK2 and in the experiment on BTK was 0% throughout. The “%Inh” value with BUB1, in the experiment with CAMK1B, in the experiment on CAMK1D, in the experiment with CAMK1G, in the experiment on CAMK1 and with CAMK2A was 0% in each case. In addition, the “%Inh” value in the experiment with CAMK2B, in the experiment with CAMK2D, with CAMK2G, with CAMK4, with CAMKK1 and in the experiment with CAMKK2 was 0% throughout. The “%Inh” value with CASK and with CDC2L1 was 0% in each case.

Take `CN1CCN(CCCNc2nccc(-c3c(-c4ccc(F)cc4)nn4cc(C(N)=O)ccc34)n2)CC1` [GW622475]: the “%Inh” value in the experiment on BMX is recorded as 20%; with BRAF, 49%; in the experiment on BRK it was 6%; in the experiment with BRSK1 it was 9%; with BRSK2, 29%; with BTK, 0%. For the same compound, the “%Inh” value with BUB1 is given as 25%; in the experiment with CAMK1B, 0%; in the experiment with CAMK1D, 21%; with CAMK1G, 21%; with CAMK1, 31%; in the experiment with CAMK2A it was 0%. Further, the “%Inh” value with CAMK2B amounted to 0%; in the experiment with CAMK2D it was 21%; in the experiment with CAMK2G, 37%; in the experiment on CAMK4, 0%; in the experiment with CAMKK1, 11%; in the experiment with CAMKK2, 30%. Further, the “%Inh” value is 3% with CASK and 6% in the experiment on CDC2L1.

With `COc1cccc(CNC(=O)NC2CCN(c3ccnc(Nc4cc(OC)c(OC)c(OC)c4)n3)C2)c1` (centres unmarked) [GSK1379765], the “%Inh” value in the experiment on BMX was 23%; with BRAF, 0%; in the experiment with BRK, 34%; with BRSK1 it was 0%; with BRSK2 it was 0%; in the experiment on BTK it was 42%. Further, the “%Inh” value in the experiment with BUB1 stood at 81%; in the experiment with CAMK1B it was 35%; in the experiment with CAMK1D, 17%; with CAMK1G, 0%; in the experiment on CAMK1 it was 35%; in the experiment with CAMK2A, 0%. For the same compound, the “%Inh” value is 0% in the experiment with CAMK2B; 0% in the experiment on CAMK2D; 19% in the experiment with CAMK2G; 0% in the experiment on CAMK4; 16% in the experiment on CAMKK1; 14% in the experiment with CAMKK2. For the same compound, the “%Inh” value in the experiment with CASK and in the experiment on CDC2L1 was 0% each time.

`CCNCC(Cc1ccccc1)NC(=O)c1cc(Br)c(-c2ccnc3[nH]ccc23)s1.Cl.Cl` (centres unmarked) [GSK1383280]: the “%Inh” value in the experiment with BMX worked out at 3%; in the experiment on BRAF, 0%; in the experiment on BRK, 34%; in the experiment with BRSK1 it was 0%; in the experiment with BRSK2 it was 0%; in the experiment on BTK, 0%. The “%Inh” value in the experiment on BUB1 is 31%; in the experiment with CAMK1B, 28%; in the experiment on CAMK1D, 32%; in the experiment with CAMK1G, 11%; in the experiment on CAMK1, 41%; with CAMK2A it was 0%. Also, the “%Inh” value in the experiment with CAMK2B is 0%; in the experiment on CAMK2D, 23%; with CAMK2G, 34%; in the experiment with CAMK4, 21%; with CAMKK1, 19%; with CAMKK2, 25%. In addition, the “%Inh” value with CASK was determined as 0%; with CDC2L1, 16%.

Turning to `CC(=O)Nc1nc2cnc(Nc3cc(NC(=O)c4cccc(CC(C)(C)C#N)c4)ccc3C)nc2s1`, the “%Inh” value in the experiment with BMX stood at 9%; in the experiment with BRAF it was 99.9%; with BRK, 0%; in the experiment on BRSK1, 23%; with BRSK2 it was 14%; in the experiment with BTK, 51%. Moreover, the “%Inh” value in the experiment with BUB1 came out at 30%; in the experiment with CAMK1B, 0%; in the experiment on CAMK1D, 8%; with CAMK1G, 0%; with CAMK1 it was 4%; with CAMK2A, 0%. In addition, the “%Inh” value with CAMK2B stood at 0%; with CAMK2D, 7%; in the experiment with CAMK2G it was 14%; with CAMK4, 0%; with CAMKK1, 21%; with CAMKK2, 11%. Also, the “%Inh” value is recorded as 0% with CASK and 16% with CDC2L1.

Take `CCn1c(-c2nonc2N)nc2cncc(Br)c21` [SB-738004]: the “%Inh” value in the experiment on BMX is reported as 27%; with BRAF, 0%; with BRK, 10%; in the experiment on BRSK1, 0%; in the experiment with BRSK2, 0%; with BTK it was 47%. In addition, the “%Inh” value with BUB1 is given as 93.7%; with CAMK1B, 34%; in the experiment with CAMK1D, 15%; with CAMK1G, 16%; with CAMK1 it was 14%; in the experiment with CAMK2A, 27%. Moreover, the “%Inh” value in the experiment on CAMK2B was 29%; in the experiment on CAMK2D, 27%; in the experiment with CAMK2G, 14%; in the experiment with CAMK4 it was 0%; in the experiment on CAMKK1, 25%; with CAMKK2, 17%. Also, the results for the “%Inh” value with CASK and in the experiment on CDC2L1 were 29% and 0%, respectively.
